# From PubChem BioAssay (Tox21)
# Several values for one entry are separate records, joined by “and”; a condition that tells them apart may be missing. Identical values can stand only once. Inconclusive results are not listed. Where a call stands in place of a potency, no number is given. More than one record can exist for a structure, and the calls need not agree. Activity calls are given as the source filed them. Calls come from the whole dose curve; as a rule, active = well fitted curve in the direction sought with a large enough effect in the repeat runs; inconclusive = weak or mixed curves; inactive = no such curve, though single readings can be large; an effect the other way counts as inactive or inconclusive.
# Assays:
# [1] = A CellTox Green Cytotoxicity Assay to monitor cytotoxicity in HEK293 cells - 32 hour (AID 1224881); note: nearly all actives have a fitted effect of over 40% in size; note: potency is the fitted concentration of half-maximal effect
# In short: (§1)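 Seeding of HEK293 cells together with cytotoxicity dye preceded a 5 h incubation at 37 C/5% CO2. Test compounds in DMSO were then added and fluorescence monitored across 40 h.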
# [2] = A CellTox Green Cytotoxicity Assay to monitor cytotoxicity in HepG2 cells - 0 hour (AID 1224882); note: nearly all actives have a fitted effect of over 35% in size; note: potency is the fitted concentration of half-maximal effect
# In short: (§2)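 Nonlytic assay: viable cells exclude the dye, so fluorescence scales with cell death. HepG2 at 600 cells/well, compounds added after 5 h, signal read across 40 h.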
# [3] = A CellTox Green Cytotoxicity Assay to monitor cytotoxicity in HEK293 cells - 8 hour (AID 1224884); note: nearly all actives have a fitted effect of over 35% in size; note: potency is the fitted concentration of half-maximal effect
# In short: as §1
# [4] = qHTS RealTime-Glo MT Cell Viability Assay in HepG2 cells - 16 hour (AID 1224885); note: nearly all actives have a fitted effect of over 50% in size; note: potency is the fitted concentration of half-maximal effect
# In short: (§3)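 qHTS, HepG2, 600 cells/well, RealTime-Glo (NanoLuc + prosubstrate) added with cells; 5 h preincubation; DMSO compound addition; 37 C; luminescence at 0/8/16/24/32/40 h.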
# [5] = qHTS RealTime-Glo MT Cell Viability Assay in HEK293 cells - 24 hour (AID 1224886); note: nearly all actives have a fitted effect of over 50% in size; note: potency is the fitted concentration of half-maximal effect
# In short: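 Assay medium contained NanoLuc luciferase plus cell-permeant prosubstrate, added with HEK293 cells at 600 cells/well. After 5 h at 37 C/5% CO2 compounds were added; plates stayed at 37 C for 40 h with serial luminescence reads.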
# [6] = qHTS RealTime-Glo MT Cell Viability Assay in HEK293 cells - 8 hour (AID 1224887); note: nearly all actives have a fitted effect of over 50% in size; note: potency is the fitted concentration of half-maximal effect
# In short: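 Tox21 screen in HEK293 using RealTime-Glo MT chemistry, with cells and reagent co-dispensed. Luminescence proportional to viable cell number was captured at intervals during 40 h compound exposure at 37 C.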
# [7] = A CellTox Green Cytotoxicity Assay to monitor cytotoxicity in HEK293 cells - 16 hour (AID 1224888); note: nearly all actives have a fitted effect of over 35% in size; note: potency is the fitted concentration of half-maximal effect
# In short: as §1
# [8] = qHTS RealTime-Glo MT Cell Viability Assay in HepG2 cells - 0 hour (AID 1224889); note: nearly all actives have a fitted effect of over 50% in size
# In short: as §3
# [9] = A CellTox Green Cytotoxicity Assay to monitor cytotoxicity in HepG2 cells - 8 hour (AID 1224890); note: nearly all actives have a fitted effect of over 45% in size; note: potency is the fitted concentration of half-maximal effect
# In short: as §2
# [10] = A CellTox Green Cytotoxicity Assay to monitor cytotoxicity in HepG2 cells - 32 hour (AID 1224883); note: nearly all actives have a fitted effect of over 50% in size; note: potency is the fitted concentration of half-maximal effect
# In short: as §2
Compound,Potency [1],Potency [2],Potency [3],Potency [4],Potency [5],Potency [6],Potency [7],Potency [8],Potency [9],Potency [10]
CS(=O)(=O)c1ccc(C(=O)C2C(=O)CCCC2=O)c([N+](=O)[O-])c1,44.4 µM (active),39.6 µM (active),44.4 µM (active),inactive,25 µM (active),21.4 µM (active),44.4 µM (active),inactive,39.6 µM (active),–
CCc1nn(C)c(C(=O)NCc2ccc(C(C)(C)C)cc2)c1Cl,inactive,inactive,inactive,inactive,0.049 µM (active),4.36 µM (active),–,–,inactive,–
CCCN(CCC)c1c([N+](=O)[O-])cc(S(N)(=O)=O)cc1[N+](=O)[O-],26.2 µM (active),inactive,–,24.5 µM (active),23.3 µM (active),31.6 µM (active),52.2 µM (active),inactive,23.3 µM (active),26.2 µM (active)
CCC[CH2][Sn]([CH2]CCC)([CH2]CCC)[O]C(=O)c1ccccc1,0.977 µM (active),inactive,11 µM (active),0.616 µM (active),0.389 µM (active),0.871 µM (active),4.36 µM (active),inactive,1.1 µM (active),–
C[C@@H]1O[C@@H](O[C@@H]2C=C3CC[C@@H]4[C@H](CC[C@]5(C)[C@@H](c6ccc(=O)oc6)CC[C@]45O)[C@@]3(C)CC2)[C@H](O)[C@H](O)[C@H]1O,inactive,inactive,inactive,inactive,0.0301 µM (active),inactive,inactive,inactive,inactive,–
SCc1ccco1,inactive,inactive,inactive,inactive,inactive,–,inactive,inactive,inactive,–
Clc1ccc(CCC(Cn2ccnc2)Sc2c(Cl)cccc2Cl)cc1 (centres undefined),inactive,–,inactive,–,–,–,inactive,inactive,–,–
CCC(C)c1cc([N+](=O)[O-])cc([N+](=O)[O-])c1OC(=O)C=C(C)C (centres undefined),inactive,inactive,inactive,–,38.9 µM (active),49 µM (active),inactive,inactive,inactive,–
Nc1ccc(Sc2ccc(N)cc2)cc1,–,inactive,inactive,inactive,inactive,inactive,–,–,–,4.36 µM (active)
CCCN(CCC)CCc1c[nH]c2ccccc12,inactive,inactive,inactive,inactive,inactive,–,inactive,–,inactive,–
CC(=O)/C=C/c1ccc2c(c1)OCO2,inactive,inactive,inactive,–,inactive,–,inactive,inactive,inactive,–
CC[C@H](C)[C@H]1O[C@]2(C=C[C@@H]1C)C[C@@H]1C[C@@H](C/C=C(\C)[C@@H](O[C@H]3C[C@H](OC)[C@@H](O[C@H]4C[C@H](OC)[C@@H](O)[C@H](C)O4)[C@H](C)O3)[C@@H](C)/C=C/C=C3\CO[C@@H]4[C@H](O)C(C)=C[C@@H](C(=O)O1)[C@]34O)O2,inactive,inactive,inactive,–,–,–,inactive,inactive,–,–
Nc1ccccc1C(=O)OC/C=C/c1ccccc1,–,inactive,inactive,inactive,24.6 µM (active),24.6 µM (active),inactive,inactive,–,inactive
CC(C)CC(C)(c1ccc(O)cc1)c1ccc(O)cc1,49.1 µM (active),inactive,24.6 µM (active) and inactive,–,43.8 µM (active),43.8 µM (active) and inactive,–,–,inactive and 49 µM (active),–
CCN(CC)C(=S)[S-].CCN(CC)C(=S)[S-].[Zn+2],15.4 µM (active),inactive,inactive,13.7 µM (active),4.86 µM (active),–,inactive,inactive,inactive,–
N#Cc1c(-c2ccc(Cl)cc2)[nH]c(C(F)(F)F)c1Br,49 µM (active),inactive,inactive,–,1.1 µM (active),–,–,–,inactive,–
C[C@]12CC[C@@H]3c4ccc(OC(=O)N(CCCl)CCCl)cc4CC[C@H]3[C@@H]1CC[C@@H]2O,inactive,–,inactive,–,inactive,inactive,inactive,–,inactive,inactive
CC(C)CC(C)Nc1ccc(Nc2ccccc2)cc1 (centres undefined),48.2 µM (active),inactive,inactive,–,21.5 µM (active),19.2 µM (active),–,–,–,–
CC(=O)c1cc(C(C)(C)C)cc2c1CCC2(C)C,38.9 µM (active),inactive,inactive,inactive,inactive,–,–,inactive,inactive,–
C=CCC1=C(C)C(OC(=O)C2C(C=C(C)C)C2(C)C)CC1=O (centres undefined),51.9 µM (active),–,51.9 µM (active),–,23.2 µM (active),23.2 µM (active),–,–,–,–
CC(=O)OC1(c2ccccc2)CCN(CCc2ccccc2)CC1,inactive,inactive,inactive,inactive,28.2 µM (active),–,inactive,inactive,inactive,–
COc1cc(C=O)cc2c1[C@H](COC(N)=O)[C@]1(OC(C)=O)ON2C[C@H]2[C@@H]1N2C(C)=O,inactive,inactive,inactive,–,0.245 µM (active),–,inactive,inactive,inactive,–
CC1(C)C(/C=C(\Cl)C(F)(F)F)C1C(=O)OC(C#N)c1cccc(Oc2ccccc2)c1 (centres undefined),inactive,inactive,inactive,inactive,–,–,inactive,inactive,inactive,–
Nc1ccccc1C(=O)Oc1ccc2ccccc2c1,inactive,inactive,inactive,inactive,–,–,inactive,–,inactive,–
COC[C@H](C)N(C(=O)CCl)c1c(C)csc1C,inactive,inactive,inactive,inactive,inactive,–,inactive,inactive,inactive,–
